Measured values as given in PubChem BioAssay AID624330 (Southern Research Specialized Biocontainment Screening …, 2012).
The whole screen tested about 340,000 compounds, of which about 2,100 (0.62%) were called active.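 The calls were made as follows: active = first-screen hits whose inhibition reached a set limit at any dose in the follow-up dose series; inconclusive = inhibition above the set first-screen limit but never retested; inactive = the rest.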 A selection follows. Potency and affinity values are given separately.

Each molecule was assayed against Rac GTPase-activating protein 1 (Homo sapiens) (UniProt Q9H0H5) (assay: MgcRacGAP GTPase-activating activity inhibitors, confirmation, biochemical, ADP Hunter fluorescence, primary and confirmatory (AID 624330;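 also: fluorescence reports GDP produced by GAP-driven GTP hydrolysis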)). Conditions: MgcRacGAP-stimulated Rac1 GTP hydrolysis, at 30 µM, active compounds read high, GST-tagged Rac1 F28L mutant substrate.
Rac GTPase-activating protein 1 (Homo sapiens), sequence (Q9H0H5 whole entry, looked up): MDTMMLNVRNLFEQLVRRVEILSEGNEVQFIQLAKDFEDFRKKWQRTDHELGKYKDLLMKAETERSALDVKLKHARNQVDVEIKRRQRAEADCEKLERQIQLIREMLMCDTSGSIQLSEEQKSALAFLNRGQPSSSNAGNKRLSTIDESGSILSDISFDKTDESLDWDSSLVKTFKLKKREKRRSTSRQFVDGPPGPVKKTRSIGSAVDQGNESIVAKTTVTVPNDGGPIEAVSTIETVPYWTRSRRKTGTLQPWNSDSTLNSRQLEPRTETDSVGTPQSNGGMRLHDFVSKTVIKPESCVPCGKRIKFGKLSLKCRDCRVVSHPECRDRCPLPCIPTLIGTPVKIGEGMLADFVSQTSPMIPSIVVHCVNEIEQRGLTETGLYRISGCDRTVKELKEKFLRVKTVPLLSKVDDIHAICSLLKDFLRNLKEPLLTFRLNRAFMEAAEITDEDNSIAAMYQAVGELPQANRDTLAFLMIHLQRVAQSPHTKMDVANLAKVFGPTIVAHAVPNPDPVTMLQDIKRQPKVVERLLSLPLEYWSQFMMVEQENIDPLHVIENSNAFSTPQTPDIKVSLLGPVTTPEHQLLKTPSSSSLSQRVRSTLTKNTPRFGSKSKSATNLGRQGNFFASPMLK

inhibition, inactive:
Cc1cc2oc(=O)cc(CSc3nc(N)cc(N)n3)c2cc1C(C)C 11.9%
O=C1c2ccccc2[C@@H]2C[C@@H](O)[C@H](Nc3ccccc3)CCN12 8.38%
N#Cc1ccc(N[C@@H]2CCN3C(=O)c4ccccc4[C@@H]3C[C@H]2O)cc1 4.35%
CCC1CCCCN1Cc1ccc(OC)c(C)c1 (stereo not drawn) 14.3%
Cc1ccc(S(=O)(=O)NCCS(=O)(=O)N2CCN(c3ccccc3)CC2)cc1 -3.13%
CC(C)(c1ccc(O)c([N+](=O)[O-])c1)c1ccc(O)c([N+](=O)[O-])c1 5%
N=C(N)SCc1ccc(O)c([N+](=O)[O-])c1 14.6%
CN(CC(=O)Nc1ccc2c(c1)CCC2)CC(=O)Nc1ccccc1Br 3.47%
CC(=O)Nc1c(Cl)cc2c(c1Cl)Cc1cc(N)ccc1-2 2.49%
O=[N+]([O-])c1cc2c(cc1Br)-c1ccccc1C2 3.13%
COc1cc(N)ccc1-c1cc2ccccc2oc1=O 3.42%
Nc1ccc2c(c1)Cc1c(F)cccc1-2 19.7%
COc1cc2c(cc1[N+](=O)[O-])-c1ccccc1C2 -0.68%
Nc1ccc2c(c1)CCC2=O 1.82%
Nc1ccc2c(c1)Cc1cc(Cl)c(Cl)cc1-2 31.7%
CC(=O)Nc1cc2c(cc1Cl)-c1ccccc1C2 0.41%
O=C(CCc1nc2ccccc2s1)NCc1ccccc1F 3.81%
CCSC1=N/C(=C\c2ccccc2)C(=O)N1 7.65%
C/C(=N/NC(=O)C1CC1(c1ccccc1)c1ccccc1)c1ccco1 (stereo not drawn) 10.7%
COc1cc2cc(CN(Cc3cccnc3)C(=O)Nc3ccccc3)c(=O)[nH]c2cc1OC 13.6%
CCCCn1c(N)c(N(CCOC)C(=O)CCN2C(=O)C3CC=CCC3C2=O)c(=O)[nH]c1=O (stereo not drawn) 9.87%
O=C(NCC(=O)N1CCCCCCC1)c1ccc(Cl)c(Cl)c1 16.3%
CC(=O)Nc1ccc2c(c1Br)Cc1ccccc1-2 2.11%
Nc1c(Cl)cc2c(c1Br)Cc1ccccc1-2 13.1%
CC1CN(CC(=O)NC(C)c2ccccc2)CC(C)O1 (stereo not drawn) 10.1%
CC1Cc2ccccc2N1CC(=O)NC(c1ccccc1)c1ccccc1 (stereo not drawn) -0.83%
Cc1ccc(NC(=O)CN2CCN(Cc3ccccc3)CC2)cc1F 6.45%
O=C(CN1CCN(Cc2ccccc2)CC1)Nc1ccc(Cl)cc1 10.4%
O=C(CN1CCCC1)NC(c1ccccc1)c1ccccc1 23.8%
O=C(CN1CCCCCC1)NC(c1ccccc1)c1ccccc1 25.4%
O=C(CN1CCN(C(c2ccccc2)c2ccccc2)CC1)NCc1ccccc1 4.24%
COCCNC(=O)CN1CCN(C(c2ccccc2)c2ccccc2)CC1 25.6%
CCN1CCN(C(=O)c2ccccc2Nc2ccc(SC(F)F)cc2)CC1 9.86%
CCCCCC(=O)Nc1cccc(S(=O)(=O)NC2=NCCC2)c1 6%
O=C(NCc1ccccn1)c1ccc(NS(=O)(=O)c2cccc(Cl)c2)cc1 2.91%
CC1CN(Cc2nc3c(c(=O)n(C)c(=O)n3C)n2CC(O)CO)CC(C)O1 (stereo not drawn) 1.13%
CC(NC(=O)C(C)N1CCN(Cc2ccccc2)CC1)c1ccc(F)cc1 (stereo not drawn) 4.63%
CC(NC(=O)C(C)N1CCN(Cc2ccccc2)CC1)c1ccccc1 (stereo not drawn) 4.7%
CCn1c(SCC(=O)Nc2cccc(F)c2)nc2c(c1=O)SC(C)C2 (stereo not drawn) 3.97%
Cc1ccc(-n2ccnc(SCC(=O)NC3CCCCC3)c2=O)cc1F 7.99%
Cc1ccc(O)c(NC(=O)c2cc(-c3cccs3)on2)c1 5.43%
O=C(Nc1cccc(Cl)c1)c1nc[nH]c1C(=O)NCCN(CCNC(=O)c1[nH]cnc1C(=O)Nc1cccc(Cl)c1)CCNC(=O)c1[nH]cnc1C(=O)Nc1cccc(Cl)c1 10.4%
O=C(c1cc(C2CC2)nn1-c1ccccc1)N1CCN(S(=O)(=O)c2ccc(F)cc2)CC1 4.93%
COc1ccc2[nH]cc(CCNC(C)=O)c2c1 -0.52%
COc1cc2c(CCNC(C)=O)c[nH]c2cc1Cl 7.18%
O=C(C1CCN(C2CCN(Cc3ccc4c(c3)CCO4)CC2)CC1)N1CCOCC1 3.51%
COc1ccc(CCNC(=O)C2CCN(S(=O)(=O)c3ccc(C)cc3)CC2)cc1OC -4.11%
COc1cccc(N(CC(=O)NC2CCCCC2)C(=O)Cn2nnc(-c3ccc(C)o3)n2)c1 -3.15%
Cc1ccsc1/C=N/NC(=O)c1cccc(S(=O)(=O)Nc2ccccc2Cl)c1 13.6%
CC(Cn1cncn1)C(=O)N1CCN(S(=O)(=O)c2ccccc2)CC1 (stereo not drawn) 5.09%
CC(OC(=O)c1cccc(N2C(=O)c3ccccc3C2=O)c1)C(=O)Nc1ccc(N(C)C)cc1 (stereo not drawn) 5.16%
CC(=O)Nc1ccc(NC(=O)C(C)OC(=O)CCN=C2NS(=O)(=O)c3ccccc32)cc1 (stereo not drawn) 7.31%
Cc1csc(=O)n1CC(=O)OC(C)C(=O)Nc1ccc(F)c(F)c1F (stereo not drawn) 7.87%
Cc1csc(=O)n1CC(=O)OC(C)C(=O)Nc1cccc(Cl)c1 (stereo not drawn) 5.89%
Cc1ccc(-n2c(Cc3cccn3C)nnc2SCC(=O)N2CCc3ccccc32)cc1 19%
CSc1ccc(CN2CCCCCC2)cc1 18.5%
COc1cc(OC)c(OC)cc1CN1CCN(c2ccc(F)cc2)CC1 10.3%
COc1cc(OC)c(OC)cc1CN1CCN(Cc2cccn2C)CC1 31.5%
CCN(Cc1ccccc1)C(=O)C1CCN(Cc2ccc(SC)cc2)CC1 23.2%
CSc1ccc(/C=N/N2CCN(Cc3ccccc3Cl)CC2)cc1 0.33%
CCN(Cc1ccccc1)C1CCN(Cc2ccccc2)CC1 -17.1%
COc1ccccc1CN1CCCCCC1 24.6%
COc1cc(OC)c(OC)cc1CN1CCN(c2ccccc2OC)CC1 19.5%
